PubChem BioAssay (NCATS)
Records with an inconclusive call do not appear. The source made the active and inactive calls. Calls follow the shape of the dose curve; as a rule, active = well fitted cell-killing curve with a large enough effect; inconclusive = small, poorly fitted or top-dose-only effect, or effect the other way; inactive = flat fitted curve, though single readings scatter.

What was measured:
Assay in all cases: Primary qHTS to identify gynecologic anti-cancer compounds using libraries of approved drugs and bioactive compounds (AID 1345084); also: nearly all actives have a fitted effect of over 55% in size
[1] = system: CAOV3; conditions: Gynecologic cancer cell panel viability, ATPlite luminescence, 48 h; series mostly up to 57.5 µM
Procedure, shortened: (§1)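 Cytotoxicity screen measuring ATP content by luciferase luminescence. Each compound is applied at five concentrations for 48 h at 37 C with 5% CO2.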

[2] = system: CASKI; conditions: Gynecologic cancer cell panel viability, ATPlite luminescence, 48 h; series mostly up to 57.5 µM
Procedure, shortened: as §1

[3] = system: Es-2; conditions: Gynecologic cancer cell panel viability, ATPlite luminescence, 48 h; series mostly up to 57.5 µM
Procedure, shortened: as §1

[4] = system: HeLa; conditions: Gynecologic cancer cell panel viability, ATPlite luminescence, 48 h; series mostly up to 57.5 µM
Procedure, shortened: as §1

[5] = system: Hek293T; conditions: Gynecologic cancer cell panel viability, ATPlite luminescence, 48 h, control line for the selectivity index; series mostly up to 57.5 µM
Procedure, shortened: as §1

[6] = system: JEG-3; conditions: Gynecologic cancer cell panel viability, ATPlite luminescence, 48 h; series mostly up to 57.5 µM
Procedure, shortened: as §1

[7] = system: OV90; conditions: Gynecologic cancer cell panel viability, ATPlite luminescence, 48 h; series mostly up to 57.5 µM
Procedure, shortened: as §1

[8] = system: PA-1; conditions: Gynecologic cancer cell panel viability, ATPlite luminescence, 48 h; series mostly up to 57.5 µM
Procedure, shortened: as §1

[9] = system: SKOV3; conditions: Gynecologic cancer cell panel viability, ATPlite luminescence, 48 h; series mostly up to 57.5 µM
Procedure, shortened: as §1

[10] = system: Tov-21-G; conditions: Gynecologic cancer cell panel viability, ATPlite luminescence, 48 h; series mostly up to 57.5 µM
Procedure, shortened: as §1

[11] = system: Tov112D; conditions: Gynecologic cancer cell panel viability, ATPlite luminescence, 48 h; series mostly up to 57.5 µM
Procedure, shortened: as §1
% is scaled to controls: 0 for no effect and ±100 for the full control effect.

COc1cc(/C=C/C(=O)OC2[C@H](O)CC(O)(C(=O)O)C[C@H]2O)ccc1O (stereo partly drawn)
inactive: Potency [1] | Potency [2] | Potency [3] | Potency [4] | Potency [5] | Potency [6] | Potency [7] | Potency [8] | Potency [9] | Potency [10] | Potency [11]

C[C@@H]1C(=O)O[C@H]2[C@H]1CC[C@@]1(C)C(=O)C=C[C@](C)(O)[C@H]21
inactive: Potency [1] | Potency [2] | Potency [3] | Potency [4] | Potency [5] | Potency [6] | Potency [7] | Potency [8] | Potency [9] | Potency [10] | Potency [11]

O=C(OCC12OC1C=CC(OC(=O)c1ccccc1)C2O)c1ccccc1 (stereo not drawn)
inactive: Potency [1] | Potency [2] | Potency [3] | Potency [4] | Potency [5] | Potency [6] | Potency [7] | Potency [8] | Potency [9] | Potency [10] | Potency [11]

CC1=C(C)C(=O)OC(C(C)C2C(O)CC3C4C5OC5C5(O)CC(OC6OC(CO)C(O)C(O)C6O)CC(O)C5(C)C4CCC32C)C1 (stereo not drawn)
inactive: Potency [1] | Potency [2] | Potency [3] | Potency [4] | Potency [5] | Potency [6] | Potency [7] | Potency [8] | Potency [9] | Potency [10] | Potency [11]

CC(=O)N[C@H]1[C@H](O[C@H]2CC[C@@]3(C)C(CC[C@]4(C)C3CC=C3C5CC(C)(C)CC[C@]5(C(=O)O)[C@H](O[C@@H]5O[C@H](CO)[C@@H](O)[C@H](O)[C@H]5O)C[C@]34C)C2(C)C)O[C@H](CO[C@@H]2OC[C@H](O)[C@H](O)[C@H]2O[C@@H]2OC[C@@H](O)[C@H](O)[C@H]2O)[C@@H](O)[C@@H]1O (stereo partly drawn)
inactive: activity change, negative = cytotoxicity [1] 4.01% [at 11.6 µM] | activity change, negative = cytotoxicity [2] -4.68% [at 11.6 µM] | activity change, negative = cytotoxicity [3] -1.11% [at 11.6 µM] | activity change, negative = cytotoxicity [4] 15.9% [at 11.6 µM] | activity change, negative = cytotoxicity [5] -2.94% [at 11.6 µM] | activity change, negative = cytotoxicity [6] -2.88% [at 11.6 µM] | activity change, negative = cytotoxicity [7] -0.313% [at 11.6 µM] | activity change, negative = cytotoxicity [8] -6.75% [at 11.6 µM] | activity change, negative = cytotoxicity [9] 13% [at 11.6 µM] | activity change, negative = cytotoxicity [10] 0.549% [at 11.6 µM] | activity change, negative = cytotoxicity [11] 6.55% [at 11.6 µM]

C=C1CCC(OC(C)=O)C2(C)CC3(O)OC(=O)C(C)=C3CC12 (stereo not drawn)
inactive: Potency [1] | Potency [2] | Potency [3] | Potency [4] | Potency [5] | Potency [6] | Potency [7] | Potency [8] | Potency [9] | Potency [10] | Potency [11]

C[C@@H]1O[C@@H](O[C@H]2[C@H](O[C@H]3[C@H](O[C@H]4CC[C@@]5(C=O)C(CC[C@]6(C)C5CC=C5C7CC(C)(C)C[C@@H](O)[C@]7(C)CC[C@]56C)C4(C)C)O[C@H](C(=O)O)[C@@H](O)[C@@H]3O)OC[C@@H](O)[C@@H]2O)[C@H](O)[C@H](O)[C@H]1O (stereo partly drawn)
inactive: activity change, negative = cytotoxicity [1] 38.3% [at 11.6 µM] | activity change, negative = cytotoxicity [2] 0.905% [at 11.6 µM] | activity change, negative = cytotoxicity [3] 9.36% [at 11.6 µM] | activity change, negative = cytotoxicity [4] 2.37% [at 11.6 µM] | activity change, negative = cytotoxicity [5] -7.04% [at 11.6 µM] | activity change, negative = cytotoxicity [6] 9.31% [at 11.6 µM] | activity change, negative = cytotoxicity [7] 6.53% [at 11.6 µM] | activity change, negative = cytotoxicity [8] 13.9% [at 11.6 µM] | activity change, negative = cytotoxicity [9] 13.5% [at 11.6 µM] | activity change, negative = cytotoxicity [10] 8.97% [at 11.6 µM] | activity change, negative = cytotoxicity [11] 15.2% [at 11.6 µM]

CC[C@H](/C=C/[C@@H](C)[C@H]1CC[C@H]2[C@@H]3CC=C4C[C@@H](O)CC[C@]4(C)[C@H]3CC[C@]12C)C(C)C
inactive: activity change, negative = cytotoxicity [1] 7.88% [at 6.55 µM] | activity change, negative = cytotoxicity [2] 17.1% [at 6.55 µM] | activity change, negative = cytotoxicity [3] 0.911% [at 6.55 µM] | activity change, negative = cytotoxicity [4] -1.7% [at 6.55 µM] | activity change, negative = cytotoxicity [5] 4.66% [at 6.55 µM] | activity change, negative = cytotoxicity [6] 3.22% [at 6.55 µM] | activity change, negative = cytotoxicity [7] 2.68% [at 6.55 µM] | activity change, negative = cytotoxicity [8] 2.16% [at 6.55 µM] | activity change, negative = cytotoxicity [9] 8.88% [at 6.55 µM] | activity change, negative = cytotoxicity [10] 16.8% [at 6.55 µM] | activity change, negative = cytotoxicity [11] -1.77% [at 6.55 µM]

C/C=C(\C)C(=O)O[C@H]1[C@@H](O[C@]2(COC(=O)CC(C)C)O[C@H](COC(=O)C(C)C)[C@@H](OC(C)=O)[C@@H]2O)O[C@H](COC(C)=O)[C@@H](O)[C@@H]1O
inactive: Potency [1] | Potency [2] | Potency [3] | Potency [4] | Potency [5] | Potency [6] | Potency [7] | Potency [8] | Potency [9] | Potency [10] | Potency [11]

C[C@@H]1CC[C@]2(C(=O)O)CC[C@]3(C)C(=CCC4[C@]5(C)C(CC[C@]43C)C(C)(C)[C@@H](O)[C@H](O)[C@@H]5O)C2[C@]1(C)O (stereo partly drawn)
inactive: Potency [1] | Potency [2] | Potency [3] | Potency [4] | Potency [5] | Potency [6] | Potency [7] | Potency [8] | Potency [9] | Potency [10] | Potency [11]

COc1cc(COC2OC(CO)C(O)C(O)C2O)cc(OC)c1O (stereo not drawn)
inactive: Potency [1] | Potency [2] | Potency [3] | Potency [4] | Potency [5] | Potency [6] | Potency [7] | Potency [8] | Potency [9] | Potency [10] | Potency [11]

CC(=O)O[C@@]1(C)C[C@@H](O)[C@]2(O)C=CO[C@@H](O[C@@H]3O[C@H](CO)[C@@H](O)[C@H](O)[C@H]3O)[C@@H]21
inactive: Potency [1] | Potency [2] | Potency [3] | Potency [4] | Potency [5] | Potency [6] | Potency [7] | Potency [8] | Potency [9] | Potency [10] | Potency [11]

CC1(CO)CC2C(O)C(=O)C3(CO)CC3(C)C2C1 (stereo not drawn)
inactive: Potency [1] | Potency [2] | Potency [3] | Potency [4] | Potency [5] | Potency [6] | Potency [7] | Potency [8] | Potency [9] | Potency [10] | Potency [11]
